Screening data (PubChem BioAssay)
PAD4 FP inh: human PAD4 inhibitors, primary screen, biochemical, fluorescence polarization, 1536-well format | recombinant PAD4, RCA probe fluorescence polarization | inhibition, % at 6.36 µM | 0.41% of 330,000 active | Protein-arginine deiminase type-4 (Homo sapiens), Q9UM07;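 active = percent inhibition above a cutoff equal to the mean of all tested compounds plus 3 SD, cut at about 15% in these data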
PRMT1 FP inh: PRMT1 methyltransferase inhibitors, primary screen, biochemical, fluorescence polarization | Protein arginine N-methyltransferase 1 (Homo sapiens), Q99873 | recombinant PRMT1, activity-based probe fluorescence polarization | inhibition, % at 2.79 µM | 1.3% of 370,000 active | AID 652257, 2013;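 active = inhibition above about 21% made by adding two undisclosed values, limit read from the data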
TCR-CD3 inh: inhibitors of human TCR-CD3 interaction, primary screen, biochemical, fluorescence, TAMRA-labeled TCR probe. inhibition, % at 9.4 µM. 0.37% of 360,000 active. AID 651800, 2012;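 also: recombinant mutant TCR 2C K166C tagged with TAMRA read by polarization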
Fam108B counter: mouse Fam108B serine hydrolase inhibitors, primary screen, counter-screen for RBBP9 inhibitor project, biochemical, fluorescence polarization; recombinant Fam108B, FP-Rh probe fluorescence polarization; inhibition, % at 9.51 µM; 0.33% of 300,000 active; AID 1947, 2009;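 active = inhibition above the screen mean inhibition plus 3 SD, computed separately per campaign, cut at about 18% in these data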;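 also: inhibitors lower polarization as less probe binds the enzyme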
SIAE primary: human SIAE inhibitors, primary screen, biochemical, fluorescence polarization, FP-Rh probe, 1536-well HTS; Sialate O-acetylesterase (Homo sapiens), Q9HAT2; SIAE FP-Rh probe binding; inhibition, % at 9.66 µM; 0.69% of 370,000 active; AID 1053197, 2014;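 active = inhibition above a cutoff: mean of compounds within the control limits plus 3 SD of those, cut at about 17% in these data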
PME-1 inh: PME-1 inhibitors via competitive probe labeling, primary screen, biochemical, fluorescence polarization, FP-Rh probe, HTS | Protein phosphatase methylesterase 1 (Homo sapiens), Q9Y570 | 0.53% of 320,000 active | recombinant PME-1 | inhibition, % at 5.9 µM;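 active = inhibition above the campaign mean of all compounds plus 3 SD, cut at about 26% in these data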;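 also: competitive labeling of PME-1 active site by serine hydrolase directed probe; inhibitors block probe labeling so polarization falls and inhibition rises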
Target sequence (Q9Y570 whole entry, looked up): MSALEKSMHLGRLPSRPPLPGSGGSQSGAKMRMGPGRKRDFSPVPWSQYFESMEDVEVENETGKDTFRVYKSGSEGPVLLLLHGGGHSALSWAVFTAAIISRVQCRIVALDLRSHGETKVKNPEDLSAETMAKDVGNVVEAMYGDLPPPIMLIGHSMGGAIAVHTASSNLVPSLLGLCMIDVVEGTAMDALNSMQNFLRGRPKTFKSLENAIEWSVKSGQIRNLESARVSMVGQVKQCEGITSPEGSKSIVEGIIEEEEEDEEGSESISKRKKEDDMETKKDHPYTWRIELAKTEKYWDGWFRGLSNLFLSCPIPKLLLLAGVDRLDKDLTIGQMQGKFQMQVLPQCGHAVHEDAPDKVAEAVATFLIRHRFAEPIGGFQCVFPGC
PAD4 confirm: human PAD4 inhibitors, confirmation, biochemical, fluorescence polarization; AID 488796, 2010; 28% of 1,200 active; recombinant PAD4, RCA probe fluorescence polarization; shares compounds with PAD4 FP inh; inhibition, % at 6.36 µM;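 active = mean inhibition across replicates above the hit cutoff set by the earlier primary screen, cut at about 15% in these data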;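 also: inhibitors block active-site labeling by the probe so polarization falls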
BSA probe FL: compounds interfering with TAMRA-BSA probe, counter-screen for TCR-CD3 interaction inhibitor project, biochemical, fluorescence, TAMRA-labeled BSA; TAMRA-labeled BSA probe fluorescence counterscreen; 10% of 1,200 active; inhibition, % at 9.4 µM; shares compounds with TCR-CD3 inh; in the data active = inhibition above about 23%
TCR-CD3 inh conf: TCR-CD3 interaction inhibitors, retest, confirmation, biochemical, fluorescence, TAMRA-labeled TCR probe | 48% of 1,200 active | AID 652036, 2013 | TAMRA-labeled TCR probe fluorescence binding assay | shares compounds with TCR-CD3 inh | inhibition, % at 9.4 µM
Large screens that a line does not name were inactive (follow-up assays come after a bar, where shown). Compounds with a hit are over-represented: about 2.6% of the library has one in this group of screens. Rule as the data show it, unless noted: active = inhibition above about 19%; inactive = the rest.

Cc1ccc(Cn2cc(CN3CC=CS3(=O)=O)nn2)cc1	none (no result: PAD4 FP inh, TCR-CD3 inh, Fam108B counter, PME-1 inh)
COc1ncnc2c1NC1=C(S2)C(=NCCC(=O)O)CC(C)(C)C1	PAD4 FP inh 20, PRMT1 FP inh 28, TCR-CD3 inh 29 | PAD4 confirm 24 | BSA probe FL 53 | TCR-CD3 inh conf 41
O=C(NCC(c1ccccc1)c1ccccc1)[C@H](Cc1c[nH]c2ccccc12)NC1(C(=O)NC2CCCCC2)CCC1	none (no result: PAD4 FP inh, TCR-CD3 inh, Fam108B counter, PME-1 inh)
CC1CCC/C(=C\Nc2ccc(O)cc2)C1=O (stereo not given)	PAD4 FP inh 28, TCR-CD3 inh 24 | PAD4 confirm inactive | BSA probe FL inactive | TCR-CD3 inh conf inactive
COc1ccc(C(NC(=O)C(C)C)c2ccc3cccnc3c2O)cc1 (stereo not given)	none
COc1ccccc1/C=N/NC(=O)c1ccccc1Cl	none
Cc1ccc(S(=O)(=O)c2c(N)n(CCN3CCOCC3)c3nc4ccccc4nc23)cc1C	none
CC1=NN(c2ccccc2)C(=O)C1C=Nc1ccc(N(C)C)cc1 (stereo not given)	PAD4 FP inh 51, PRMT1 FP inh 29, TCR-CD3 inh 23 | PAD4 confirm inactive | BSA probe FL inactive | TCR-CD3 inh conf inactive
C(=Nc1ccc(Nc2ccccc2)cc1)c1ccc2ccccc2c1	PAD4 FP inh 24 (no result: PRMT1 FP inh, TCR-CD3 inh, SIAE primary) | PAD4 confirm inactive
Cc1cc(C(=O)CSc2nc(N)cc(=O)[nH]2)c(C)n1CC1CCCO1 (stereo not given)	PAD4 FP inh 28 (no result: Fam108B counter, PME-1 inh) | PAD4 confirm 15
Cc1oc2cc(O)ccc2c(=O)c1-c1nncn1-c1ccccc1	PAD4 FP inh 18, PRMT1 FP inh 52, TCR-CD3 inh 25 | PAD4 confirm 16 | BSA probe FL 27 | TCR-CD3 inh conf 23
C#CCNC(=O)C[C@H]1C(=O)N(CC=C)C2=CCCC[C@@]21C(=O)OCC	none (no result: PAD4 FP inh, TCR-CD3 inh, Fam108B counter, PME-1 inh)
CCOC(=O)[C@H]1[C@H]2COc3cc(OC)ccc3[C@@H]2N2C(=O)c3cc(C)ccc3NC(=O)[C@@]12C	PAD4 FP inh 16 | PAD4 confirm inactive
CCOC(=O)N1CCN(C(=O)C[C@H]2C[C@@]3(C(=O)OC)C(=C[C@H](COCc4ccccc4)O[C@@H]3C)N(CCc3ccc(OC)c(OC)c3)C2=O)CC1	none (no result: PAD4 FP inh, TCR-CD3 inh, Fam108B counter, PME-1 inh)
CC(=O)OCCNc1cc(SCc2ccco2)c2nonc2c1[N+](=O)[O-]	PAD4 FP inh 16 (no result: PRMT1 FP inh, TCR-CD3 inh, SIAE primary) | PAD4 confirm inactive
Cc1nc(C)c(-c2csc(Nc3cccc(O)c3)n2)s1	none
CCOC(=O)CC[C@@]1(C(=O)OCC)C[C@@H](CC(=O)NCc2cccc3ccccc23)C(=O)N2CCCC=C21	none (no result: PAD4 FP inh, TCR-CD3 inh, Fam108B counter, PME-1 inh)
CC(=O)c1ccc([C@H](O)[C@H](C)C(=O)N(C)c2ccccc2)cc1	none (no result: PAD4 FP inh, TCR-CD3 inh, Fam108B counter, PME-1 inh)
Cc1cccc(N2C(=O)c3cccc4c(N)ccc(c34)C2=O)c1	PAD4 FP inh 27, PRMT1 FP inh 162 | PAD4 confirm 22
Cc1ccc(S(=O)(=O)N2CCCC(C(=O)Nc3c(C)n(C)n(-c4ccccc4)c3=O)C2)cc1C (stereo not given)	none (no result: PAD4 FP inh, TCR-CD3 inh, Fam108B counter, PME-1 inh)
CC(=O)Nc1ccc(Nc2c3c4c(cccc4n(C)c2=O)C(=O)c2ccccc2-3)cc1	PAD4 FP inh 19, PRMT1 FP inh 71, TCR-CD3 inh 21, PME-1 inh 33 | PAD4 confirm 23 | BSA probe FL 55 | TCR-CD3 inh conf 37
O=C(NCCc1c[nH]c2ccccc12)[C@H](Cc1c[nH]c2ccccc12)NC1(C(=O)NC2CCCCC2)CCCCCCC1	none (no result: PAD4 FP inh, TCR-CD3 inh, Fam108B counter, PME-1 inh)
O=C(O)/C=C/C(=O)Nc1ccc(O)cc1	PAD4 FP inh 60, TCR-CD3 inh 20 | PAD4 confirm inactive | BSA probe FL inactive | TCR-CD3 inh conf inactive
Nc1ccc(-c2c3ccc(=O)cc-3oc3cc(O)ccc23)cc1C(=O)O	PAD4 FP inh 23, PRMT1 FP inh 71, TCR-CD3 inh 38 | PAD4 confirm 33 | BSA probe FL 49 | TCR-CD3 inh conf 34
CCN(CC)c1ccc(C(=O)c2ccccc2C(=O)O)c(O)c1	PAD4 FP inh 21, TCR-CD3 inh 40 | PAD4 confirm 26 | BSA probe FL 56 | TCR-CD3 inh conf 36
CCOC(=O)C1=NOC(C(C)=O)(C(=O)N2CCOCC2)C1 (stereo not given)	none (no result: PAD4 FP inh, TCR-CD3 inh, Fam108B counter, PME-1 inh)
COc1ccc2c(c1)CCc1cn3nc(C)cc3nc1-2	PAD4 FP inh 16 | PAD4 confirm inactive
CCOC(=O)[C@]12CCC=C1N(Cc1ccco1)C(=O)[C@H](CC(=O)NCc1ccc(C)o1)C2	none (no result: PAD4 FP inh, Fam108B counter, PME-1 inh)
CO[C@H]([C@H](C)/C=C/N(C)C=O)[C@@H](C)C(=O)CC[C@H](C)[C@H](O)[C@H](C)[C@H]1OC(=O)/C=C/C(C)=C/C[C@H](O)C[C@@H]2C=CC[C@@H](C[C@H](OC)[C@@H](CO)[C@@H](OC)C[C@@H](OC)[C@@H]1C)O2	none (no result: PAD4 FP inh, TCR-CD3 inh, Fam108B counter, PME-1 inh)
Cc1c(C(=O)Oc2ccc(-c3cnc4ccccc4n3)cc2)cccc1[N+](=O)[O-]	PAD4 FP inh 62 | PAD4 confirm 57
N#Cc1ccc(NCCCN2CCC(C(O)(c3ccccc3)c3ccccc3)CC2)cc1	none (no result: PAD4 FP inh, TCR-CD3 inh, Fam108B counter, PME-1 inh)
CCOC(=O)c1ccc(NC(=O)CSc2nc(=O)n(CCN3CCOCC3)c3c2CCC3)cc1	PAD4 FP inh 17 | PAD4 confirm inactive
Cn1c(=O)cc(OCCCC(=O)Nc2cc(C(F)(F)F)ccn2)c2ccccc21	none (no result: PAD4 FP inh, TCR-CD3 inh, Fam108B counter, PME-1 inh)
CCN(CC)CCn1c2c(c(SCC(=O)Nc3nc4ccccc4s3)nc1=O)CCC2	PAD4 FP inh 17 | PAD4 confirm inactive
CCN(CC)c1nc(N)nc(NS(=O)(=O)c2ccc(Cl)cc2)n1	PAD4 FP inh 27 | PAD4 confirm inactive
O=C(Oc1ccc(-c2cnc3ccccc3n2)cc1)c1ccco1	PAD4 FP inh 36 | PAD4 confirm 35
Cc1ccc(Cn2cc(CN3[C@H](c4ccccc4)COc4cc(Br)ccc4S3(=O)=O)nn2)cc1	none (no result: PAD4 FP inh, TCR-CD3 inh, Fam108B counter, PME-1 inh)
Nn1c(SCc2cccc3ccccc23)nnc1-c1cc(-c2ccc(Cl)cc2)n[nH]1	none (no result: PAD4 FP inh, TCR-CD3 inh, Fam108B counter, PME-1 inh)
Cc1cc2cc(CNC(=O)C(C)Oc3ccccc3)ccc2n1C (stereo not given)	PAD4 FP inh 29, TCR-CD3 inh 45 | PAD4 confirm inactive | BSA probe FL inactive | TCR-CD3 inh conf inactive
